Measured values from the supplement of paper PMC11417369.
Over roughly 25,000 sequences, “ln(normalized median fluorescence intensity)” has its median near 9.7; the highest 2% begin near 11. The entries come from a sample that favours the highest values as a whole.

Test system: PfAP2-HC AP2 domain (GST-tagged)
Assay: gcPBM binding intensity (ln(normalized median fluorescence intensity)); higher = stronger DNA binding
Procedure, shortened: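 Plasmodium falciparum DNA-binding domains carrying a GST tag were expressed in E. coli and applied for 1 h, at about 25 μg on average, to an Agilent 4 × 180k array. The array held primer-extended double-stranded 36-bp intergenic genomic probes together with negative controls, and binding took place in 1× PBS with 1% milk, 0.2 mg/ml BSA, 0.5% salmon testes DNA and 0.03% Triton X-100. An Alexa488 anti-GST antibody detected bound protein, and the array was scanned at 488 nm. Binding intensity is taken as the highest Masliner-normalised natural-log median intensity across replicate spots of either probe orientation.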

Sequence | gcPBM binding intensity (ln)
TATACATACATACATACACACACACCGATATATACA [CACACA_site8184] | 10.8
AATTTTTTTTTTTTTTTTTTTTATATATGTGTGTGT [XGTACX_negctrl_site129] | 11
ATTCTATATGTTACATAAACCTATATTTTTTTTTTT [CACACA_negctrl_site860] | 9.58
AAAAAAAAGAAAAACACACACATATATATATAGAAT [CACACA_site1006] | 11.3
AAAAAAAAAAAACACACACACACATACCCATACATA [CACACA_site5575] | 11.3
AATATCTAAATAAAGTGTACTTACCTTATTAATTAT [XGTACX_site2276] | 9.64
TGTTAATTAAAACATCATTAATATTATTAAAAATAC [XGTACX_negctrl_site509] | 9.36
TATACAGATAAATACACACACACATATATATATATA [CACACA_site4845] | 11.2
AAAAAAAAAATATACACACACACATACACATAAATA [CACACA_site3808] | 10.4
CATATAAATAAACACACACACACATATATATATATA [CACACA_site5309] | 10.5
AATAACCACAGACACACACACATATAAATATAAATA [CACACA_site7631] | 10.9
TATACATACCCACCCACACACAAAAAAAAAAAAAAA [CACACA_site4632] | 10.2
TAAAAAGGAAAACACACACACACATATATATATATA [CACACA_site3588] | 11.4
AAAAAATTAAAAATACGTACATATATACATATATAT [XGTACX_site4621] | 9.71
AAAACAAATATATTAACACACAAACATATAAACAAA [CACACA_site6052] | 10.4
TGTACAAATATGTACACACACACATATTTATTTATA [CACACA_site6419] | 10.2
AAAAAAATTTCACATTGTACTTTAATAATATACTAC [XGTACX_site7264] | 9.64
ATATAATTATAAAATAAACACACATATATATTTATA [CACACA_site8039] | 9.91
AAGAATACACCACGCACACACACTTGAGAAAAAATA [CACACA_site3828] | 11.2

Sequence | gcPBM binding intensity (ln)
GTGTAATTTATTGTGTTGCACTTTTTTTTTTTTTTT [GTGCAC_site9644] | 9.84
ATAGTATACAGACACACACACACACGGATATAAATA [CACACA_site6914] | 10.6
CATATACACGAACACACACACATATAAATAAATATA [CACACA_site6379] | 10.6
AAATGTAAATTTATCCGTACATATATATATTTATAT [XGTACX_site7024] | 9.73
AAGAAAAGCATAGATGCACACATATATATATATATA [CACACA_site8675] | 10.5
TAATATATTTATAAGTGTACACATTATATAAATCCC [XGTACX_site8875] | 9.64
ATCATTTGCATACGCACACACACATAAAAAGAAAAA [CACACA_site355] | 10.9
ACATACGAAAATTGGAAGGATAGATAAAAAGAAAAT [CACACA_negctrl_site51] | 9.66
ATAAATATGGAGCACACACACATAAACATACCTATA [CACACA_site6336] | 10.8
AGTATACATATATATACACACACATATATATATATA [CACACA_site7883] | 9.87
CATACACCCAGACACACACACATATATATATATATA [CACACA_site634] | 10.4
TAAATTATAAATTGCACACATATTTTTATATTTATA [CACACA_site2976] | 9.77
AAAAAAAAAAAAAAAACACACATATATATATATATA [CACACA_site2436] | 10.4
ATAATATATGAAAAAACGATTTTTTCATTTTAAATA [XGTACX_negctrl_site146] | 9.51
AAGTATTATATATTTTGTACATATATAAAACCACAA [XGTACX_site5508] | 9.61
CAAAAAATGAAACACACACACACACCCATAAATAAA [CACACA_site1231] | 10.8
TATATATATTTATGCACACAAAATATATTATATAAT [CACACA_site5955] | 9.67
ACATTCTATACATACACACCCACACCCAAAAAAAAA [CACACA_site863] | 10
ATAAGAAAAGGACACACACACAAAAAAAAAAAAAAA [CACACA_site7351] | 11.1

Sequence | gcPBM binding intensity (ln)
ATATAAATATGTTCTGCACACAAATAAGTGTTTGAA [CACACA_site9291] | 9.79
TACTTACATATAATAACACACAAGAAAAAAATAAAA [CACACA_site1033] | 9.83
ATATAAAGAAATTAATTTTTCAACAATAAAAATATA [CACACA_negctrl_site1262] | 9.35
TATGGTATATACAACACACACACATATGTATATATA [CACACA_site927] | 10.9
AAAAAAAACAAACACACACACAAATATTTATATATT [CACACA_site436] | 10.5
TATAAATATAAATACACACACACACGCCAAAGCGTA [CACACA_site6181] | 11
ATTATTTAAATTTAACGTACGGAATAAGACATAGAT [XGTACX_site8622] | 9.79
CAAAAGGATAGGCACACACACACACCCATATATATA [CACACA_site2199] | 11.1
AACATTCTATGTTGCACACAAAGAGAAAAATTTATT [CACACA_site3995] | 9.78
TACAATCTAAAATACACACACACAAACATATATTTA [CACACA_site3702] | 10.7
ATATAAATAATATAAATACACACTAAAAAAAATATA [CACACA_site542] | 9.84
ATTTTTTTTTTTTTTTTTTTTTTTTGGAGAAAGAGA [CACACA_negctrl_site1119] | 8.98
AAAAAAAAAAATATAACACACAACAAAAAAATATAT [CACACA_site1753] | 10.4
AATAAATTGGTATGTTGTACAAAGTAACCATCGATT [XGTACX_site2823] | 9.75
GCTTTTGTCATGTGCACACACGTATATATTATATAT [CACACA_site6146] | 10.9
TATTTCATCTTTTAAGAAGGTACCCATATGTCATAT [GTGCAC_negctrl_site403] | 9.57
ACATATACAAAACACACACACAACGTTTTAATAAAT [CACACA_site1979] | 10.7
TAAACAGACATATAAACACACATATAAACCGACATA [CACACA_site2478] | 10.3
